The values below come from ChEMBL document CHEMBL4513216, “Probing the Open Global Health Chemical Diversity Library for Multistage-Active Starting Points for Next-Generation Antimalarials” (ACS Infect Dis, 2020).

Among all 69,000 compounds or so, about 8,600 (12%) showed an effect of 50% or more. Only a selection was taken, and strong results are over-represented in it overall.

This assay deals with Plasmodium berghei. As to the kind of experiment: Screen against P. berghei liver stage (PbLuc), transformed with Luciferase, at 10uM. Format: functional, HepG2. The conditions noted are these: tested at 10 uM.
As for `CCN(CC)c1ncc2c(c1C(=O)O)CCN(C1CCOC1)C2` (configuration not stated), the INHIBITION was 15.7%.
For the compound `COc1ccc(OC)c(CNc2c(O)c(=O)c2=O)c1`, the INHIBITION is recorded as 47.4%.
The value for `OCC1CCC2(CC1)CN(Cc1ccccc1F)Cc1ccccc1O2` (configuration not stated) was 53.5%.
As to `COc1cc(Cl)ccc1C(=O)NCC(=O)Nc1nccs1`, the INHIBITION was found to be -176%.
With `CN(Cc1ccccc1-n1cccn1)c1nc(N)nc2c1CCNCC2`, the INHIBITION was -18%.
Turning to `Cc1nc(-c2ccccc2)sc1CSC(C)C(N)=O` (configuration not stated), the INHIBITION was -48.3%.
Consider `CC1CN(C)c2ccccc2N(C(=O)c2ccc(=O)n(C)c2)C1` (configuration not stated), for which the INHIBITION came out at 31.8%.
The value for `Cc1cc2n(n1)CC(CNCc1ccccc1-n1cccn1)CN2` (configuration not stated) was -18.605%; that for `CCc1cnc(N2CC[C@@H]3CN(C(=O)c4ccco4)CCO[C@@H]3C2)nc1` was 92.5%; that for `CCCc1nc(CNC(=O)Cc2csc(C)n2)cs1` was 9.35%.
`Cc1cn(-c2ccccc2)nc1NS(=O)(=O)c1cccc(C(=O)O)c1`: the INHIBITION was determined as 40.9%.
For the compound `O=C(CO[C@@H]1CC[C@H]2[C@H]1OCCN2c1ncccn1)N1CCCC1`, the INHIBITION is 24.6%.
In the case of `O=C([C@@H]1COC[C@H]2CN(c3ccncn3)C[C@H]21)N1CCCCO1`, the INHIBITION is given as -11.6%.
In the case of `CCc1nc(C2CCCN2Cc2ccn(C)c(=O)c2)no1` (configuration not stated), the INHIBITION is 21.255%.
As to `Cc1noc([C@@H](C)NCc2ccc(F)cc2)c1C(=O)O`, the INHIBITION is -4.82%.
Regarding `CC(C)(NC(=O)c1cnc(-c2ccccc2F)s1)C(N)=O`, the INHIBITION is listed as -8.9%.
Take `Cn1cnc(S(=O)(=O)N2C[C@H]3CC[C@@H](C2)N(Cc2cscn2)C3=O)c1`: the INHIBITION is on record as 10.5%.
Take `CNc1ccnc(NCC(=O)Nc2cc(C)ccc2OC)n1`: the INHIBITION was determined as 53%.
In the case of `Cc1cc(C(=O)N2C[C@H]3CCC[C@@]3(CO)C2)c2ccc(F)cc2n1`, the INHIBITION came out at 58.6%.
Turning to `CCN(CCNC(=O)c1cccnc1OCCOC)C1CC1`, the INHIBITION came out at 34.7%.
Consider `COCCN1CCC2(COCc3c(C)nc(N4CCOCC4)nc32)C1` (configuration not stated), for which the INHIBITION is listed as -24.8%.
In the case of `COc1nn(C)c2c1CCCN(C(=O)c1ccc3c(c1)OCO3)C2`, the INHIBITION is 20.9%.
With `Cc1cc(C)n(C2CCCN(C(=O)c3ccc(N(C)C)nn3)C2)n1` (configuration not stated) the figure was 13.2%; with `CCc1nc(CN(C(C)=O)C2CCN(CCc3ccccc3)C2)no1` (configuration not stated), 19.4%; with `COC(=O)Cn1ccc(=O)c2ccc(OC)cc21`, -20%.
Consider `CCOc1cccc(CSC(C)c2nc(C)no2)n1` (configuration not stated), for which the INHIBITION is recorded as -10.8%.
Consider `O=C(CC1CC1)N1CCc2ncc(Cn3cncn3)n2CC1`, for which the INHIBITION worked out at 57.9%.
`Cn1cncc1CN1CC[C@](C)(O)[C@@H](Oc2cccc(F)c2)C1`: the INHIBITION came to 21.9%.
In the case of `CN(C)C(=O)CN(C)C(=O)c1csc(Br)c1`, the INHIBITION came to -13.2%.
The value for `O=C(C1CC(=O)N(c2ccccc2Br)C1)N1CCCCCC1` (configuration not stated) was 21.8%; that for `Cc1noc(C2CCCN(C(=O)c3cc(Cl)ccc3F)C2)n1` (configuration not stated) was -49.5%.
For `Cc1ccnc(C2CCN(C(=O)c3cnn(C)c3)CC2)n1`, the INHIBITION was determined as 50.3%.
For the compound `COCCN1CCCN(C(=O)c2scnc2C)CC1`, the INHIBITION was -2.03%.
As to `CC(C)CNC(=O)CC1(Cn2cnnn2)CCCCC1`, the INHIBITION is 67.3%.
Consider `CC(C)NC(=O)NCC1(COc2cnccn2)C[C@@H](O)[C@@H](O)C1` (some centres not stated), for which the INHIBITION is 45.2%.
`O=C(COC[C@H]1CC[C@H]2[C@H](CCN2c2ccccn2)O1)N1CCCC1`: the INHIBITION is recorded as -37.4%.
The value for `CSc1ccc(CNC2(c3ccc(F)cc3)CCOCC2)cc1` was 13.5%; that for `c1nc2c(c(N3CCCC(Cn4cncn4)C3)n1)CCC2` (configuration not stated) was 29.2%.
The value for `CN(C)C(=O)N1C[C@H]2CC[C@@H](C1)N(C(=O)c1c(Cl)cccc1Cl)C2` was 12.1%; that for `O=C(Cn1cc(I)cn1)NCC1CCC1` was 27.5%.
With `Cn1cc(CN2CC[C@H]3C[C@H](c4nc(C5CC5)cs4)O[C@@H]3C2)cn1` the figure was 41.8%; with `CCC(=O)N1CCC(n2cc(C(C)(C)O)nn2)CC1`, 42.1%; with `CCCc1n[nH]c(C2CN(C(=O)c3cccc4cn[nH]c34)CCO2)n1` (configuration not stated), -11.9%.
With `CC(C)N(C)CC(=O)NCC(Cc1ccc(F)cc1)C(N)=O` (configuration not stated), the INHIBITION was -16%.
The value for `COc1ccc(Cn2c(=O)n(C)c(=O)c3sccc32)cc1` was 75.7%; that for `Cc1ocnc1C(=O)N1CCCN(Cc2cscn2)CC1` was 35.3%.
The value for `CCN1CC2(CC1=O)CN(C(=O)c1ccsc1)CCN(C(=O)N(C)C)C2` (configuration not stated) was 56.1%; that for `Cn1ncc2c(=O)[nH]c(CN3CCCC3c3ccccc3Cl)nc21` (configuration not stated) was -19.6%; that for `C[C@H]1C(=O)NC[C@H]2CN(Cc3ccccc3)C[C@H]21` was -9.27%.
With `CCN1CCC(CNS(=O)(=O)N2CCc3ccccc3C2)C1` (configuration not stated) the figure was 45.4%.
Consider `O=C(Nc1ccc(OCc2cccc(F)c2)c(F)c1)C1COCCO1` (configuration not stated), for which the INHIBITION is 78.4%.
The value for `CC(NC(=O)c1ccc(F)cc1F)c1cnn(C)c1` (configuration not stated) was 33.3%; that for `Cn1ccnc1CN1CCC2(CC1)CCN(Cc1ccoc1)C2` was -37.4%.
The value for `O=C(CN1CCCC1c1nc(-c2ccccc2)no1)N1CCOCC1` (configuration not stated) was -21.8%; that for `CC(C)N(C)C(=O)C1=NOC2(CCN(C(=O)c3ccc(Cl)cc3)C2)C1` (configuration not stated) was -6.53%; that for `CCCC(=O)NC1CCc2c(ccc(=O)n2Cc2csc(C)n2)C1` (configuration not stated) was 17.6%.
`CC(C)c1nc(C2CCCN(C(=O)c3ccc4c(c3)COC4)C2)no1` (configuration not stated): the INHIBITION is 1.75%.
For the compound `CN1CCC2(CCCN(c3nccc(C(F)(F)F)n3)C2)CC1`, the INHIBITION worked out at -2.35%.
As for `Cc1ccc(CN2CCc3ncc(CNC(=O)C4CCC4)n3CC2)o1`, the INHIBITION came to 45.1%.
In the case of `CC(C)c1cc(C(=O)N2CCCC3(CCNC3)C2)no1` (configuration not stated), the INHIBITION is 40.2%.
With `CCn1cc(CN2CCc3nc(-c4ccccn4)nc(O)c3C2)cn1` the figure was 1.5%; with `CC(Cn1cncn1)NC(=O)NCc1csc(N(C)C)n1` (configuration not stated), 23.6%.
Take `Cc1cc(C(=O)N2CCC[C@]3(C[C@H](OCC4CC4)CO3)C2)no1`: the INHIBITION is 17.1%.
As for `Cc1ccc(N2CCCC(Nc3nn4cc(C)nc4s3)C2)nn1` (configuration not stated), the INHIBITION was -17.7%.
As to `CCc1nc(CN2CCCN(c3ncnc4ccsc34)CC2)no1`, the INHIBITION came to 91.1%.
With `O=C(Nc1cccc(N2CCOCC2)c1)N[C@H](CO)c1ccccc1` the figure was 51.8%; with `O=C(c1cnc(C2CC2)s1)N1CCCC1Cn1cccn1` (configuration not stated), 8.64%; with `Cc1cc(C)cc(N2CCN(C(=O)CCN3C[C@H]4CC[C@@H]3C4)CC2=O)c1`, 22.1%.
As for `Cc1ocnc1C(=O)N1CC[C@@]2(O)CCN(C(=O)N3CCCC3)C[C@H]2C1`, the INHIBITION was 36.5%.
As to `Cn1c(C2CC2)nc2c1CCN(CC(=O)NC1CCCCNC1=O)C2` (configuration not stated), the INHIBITION came to 52%.
For the compound `CN(Cc1ccc(C#N)cc1)c1ncc(C(N)=O)cc1Cl`, the INHIBITION stood at 65.4%.
As to `CCC(=O)N1CCC(NC(=O)c2cccc(-n3ccnc3)c2)C1` (configuration not stated), the INHIBITION is on record as 2.43%.
Regarding `Cc1nc(N2CCOCC2)nc2c1CN(CC(=O)N(C)C)CC2`, the INHIBITION is 16.8%.
Turning to `Cc1cnc(C)c(N2CCC(Cc3ccccc3Cl)(C(=O)O)CC2)n1`, the INHIBITION is given as 13.5%.
The value for `COCCNC(=O)[C@H]1C[C@@H]2CCN(CCc3ccccc3)C[C@H]2O1` was 59%; that for `O=C(NCCCn1ccnc1)N1CCCC1c1ccsc1` (configuration not stated) was 28.4%; that for `CN(Cc1ccccc1)S(=O)(=O)N1C[C@@H](C(=O)O)[C@H](C2CC2)C1` was 61.8%.
For `COc1ccc(OCC(C)NS(C)(=O)=O)cc1` (configuration not stated), the INHIBITION was 0.472%.
Consider `O=C(c1cnccn1)N1C[C@@H](c2ccccc2)[C@@]2(CCNC2=O)C1`, for which the INHIBITION stood at 74.8%.
As to `COCC[C@]1(O)CCN(CC(=O)NCc2ccccn2)C[C@H]1C`, the INHIBITION stood at 25.4%.
With `Cc1nc(-c2ccc(CO)cc2)cc(C2CCNCC2)n1` the figure was 23.9%; with `CC(NCCn1cccn1)c1ccc(F)cc1F` (configuration not stated), 16.8%.
Turning to `CCC(C)N(Cc1cccnc1)C(=O)c1ncccc1O` (configuration not stated), the INHIBITION was determined as 39.9%.
As to `Cc1nn(C)c(C)c1-c1cc(-c2cnn(C)c2C2CC2)c(C#N)c(N)n1`, the INHIBITION is given as 34.5%.
With `COCC(=O)N1CCC(c2cccc(Cc3ccc(F)cc3)n2)CC1`, the INHIBITION is 54%.
The value for `CC(CCc1ccc(F)c(F)c1)NS(=O)(=O)Cc1ccon1` (configuration not stated) was 53.5%; that for `O=C(NC1CC1)[C@H]1CC[C@@H]2[C@@H](CCN2Cc2ccsc2)O1` was 20.9%; that for `NC(=O)CN1CCCN(C(=O)Cc2ccc(F)c(Br)c2)CC1` was 14.4%.
The value for `CC(C)c1cc(CSCCC(=O)O)no1` was -46.4%; that for `Cc1ccccc1-c1cc(NC(=O)Cn2ccccc2=O)n(C)n1` was -3.94%.
For `O=C(CNc1ccc(OC2CCOC2)cc1)NCc1ccco1` (configuration not stated), the INHIBITION was -12.1%.
With `CC(C)n1ncc2c1NC(=O)CC21C(=O)Nc2c(Cl)cc(Br)cc21` (configuration not stated), the INHIBITION was -23.7%.
`COC(=O)N1CCCCC1C(=O)N1CCN(c2ncccc2C)CC1` (configuration not stated): the INHIBITION stood at 12.7%.
Consider `Cn1cc(NC(=O)N2CCC(Cc3ccccc3)CC2)ccc1=O`, for which the INHIBITION stood at 20.45%.
With `COc1cccc(S(=O)(=O)CCNC2CCc3ncnn3C2)c1` (configuration not stated), the INHIBITION amounted to 41.2%.
Take `CN1C[C@H](O)[C@]2(CCN(Cc3ccc(OC(F)(F)F)cc3)C2)S1(=O)=O`: the INHIBITION is reported as 26%.
On to `Cc1cs/c(=N\C(=O)c2c3c(nc4onc(C)c24)CCC3)[nH]1`, for which the INHIBITION is given as 24.1%.
